“And” between values parts separate entries of the source, which are not always exact repeats. Equal entries are not always repeated. This is part of a sample that, as a whole, favours compounds with a hit. Of some 83,000 tested, about 20% had one in any assay.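 Interpretation: 100, growth as untreated; towards 0, rising growth inhibition; 0, no net growth; 0 to -100, cell death. Compounds scoring below 10 were considered active.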 The source made the active and inactive calls.

In one test the test system is HCT-116 colon. The experiment in a line: NCI-60 one-dose screen, 48 h (100 = growth as untreated, 0 = no growth, -100 = all killed). The following applies: 1 µM. On the procedure: Growth inhibition of the HCT-116 human tumor cell line is measured as a screen for anti-cancer activity. Cells are grown in 96 well plates and exposed to the test compound for 48 hours. Compounds are tested at a single concentration, which is 10^-5 M for most compounds. The reported endpoint is percent growth (GI% or GIPRCNT), where numbers from 0 - 100% represent growth inhibition, and numbers from -100% - 0 represent cell death. For example, a value of 40 represents 60% growth inhibition. A value of 0 means no net growth occurred over the course of the experiment. A value of -40 indicates 40% of cells at the beginning of the experiment died by the end of the experiment. A value of -100 means all cells are dead at the end of the experiment.
NCI-60 Human Tumor Cell Lines Screen was performed using the standard one-dose NCI protocol, which is described in more detail at https://dtp.cancer.gov/discovery_development/nci-60/default.htm.
Compounds with GIPRCNT values below 10 were considered active. Activity score was based on GIPRCNT using the following formula: […]
Score is 0 for GIPRCNT values of 100 or above, 50 for GIPRCNT values of 0, and 100 for GIPRCNT values of -100.
In the case of `CNC(=O)c1cc(Oc2ccc(CC(=O)Nc3cc(C(C)(C)C)nn3C)cc2)ccn1`, the growth is 65% (inactive).

The same test, now with this note: 10 µM.
Take `CC1(C)OB(c2ccc(Cn3cc(F)c(=O)[nH]c3=O)cc2)OC1(C)C`: the growth was 101% (inactive).
`CC#C[C@]1(O)CC[C@H]2[C@@H]3CCC4=CC(=O)CCC4=C3[C@@H](c3ccc4c(c3)OCO4)C[C@@]21C`: the growth was 78.4% (inactive).
On the same count and under the same terms, the same measure for `CNC(=O)c1cc(Oc2ccc(CC(=O)Nc3cc(C(C)(C)C)nn3C)cc2)ccn1`: 33.9% (inactive).

The test is the same for the next values; noted with them: 10 µM unless noted.
For `Cc1cccc(/C=C\C(=O)c2ccc(Cl)cc2)c1`, the growth is 52.5% (inactive) and 62.3% (inactive).
Same read-out and setting: the same measure for `COc1cc2nc(N3CCN(C(=O)C4COc5ccccc5O4)CC3)nc(N)c2cc1OC` (stereo not given): 105% (inactive) and 79.8% (inactive) and 104% (inactive).
`CCc1c(CC(=O)O)c2cc(C)ccc2n1Cc1ccc(Cl)cc1`: the growth was 97.1% (inactive) and 110% (inactive).
Still for that read-out and setting: the same measure for `O=C1CCN(Cc2ccccc2)C(=S)N1`: 103% (inactive) and 106% (inactive); for `COc1c(/C(C)=N/N=c2sc(C(C)=O)nn2-c2ccc(Cl)cc2)c(Oc2ccccc2)c(OC)c2occc12`: 96.4% (inactive) and 77.8% (inactive).
For the compound `Cc1nn(-c2ccccc2)nc1C(=O)Nc1ccccc1C(=O)NCC1CC1`, the growth was 63.9% (inactive) and -13.4% (active).
On the same count and under the same terms, the same measure for `CCN(CC)CCCC(C)Nc1ccnc2cc(Oc3ccccc3)ccc12` (stereo not given): 32% (inactive) and 54.9% (inactive).
Still for that read-out and setting: then `COC(=O)[C@H]1CCCN1C(=O)C1CCCN1C(=O)[C@@H](Cc1ccccc1)NC(=S)Nc1cc(C(F)(F)F)cc(C(F)(F)F)c1` (stereo not given in full), with 112% (inactive) and 65.5% (inactive); and `COc1cc(-c2nccc3cc4c(cc23)OCO4)cc(OC)c1OC`, with 18.7% (inactive) and 25.3% (inactive); and `CC(C)Oc1ccc2cc(-c3nn(CC4CCNCC4)c4ncnc(N)c34)ccc2c1`, with 50.4% (inactive) and 9.14% (active).
`CCCCCCCCCCCCOc1ccccc1C=O`: the growth is 103% (inactive).
Same read-out and setting: the same measure for `CCN(CC)CCOc1ccc(/C=N/Nc2nc3c([nH]2)c(=O)n(C)c(=O)n3C)cc1`: 98.3% (inactive) and 103% (inactive); for `N#CCCOc1ccccc1`: 106% (inactive).
Regarding `COc1cc(C(=O)c2ccc3c(c2)OCO3)cc(OC)c1OC`, the growth was 27.2% (inactive) and 24.5% (inactive).
As to `COc1ccc(-c2cn[nH]c2-c2cc(OC)c(OC)c(OC)c2)cc1N`, the growth was 3.95% (active) and 7.78% (active).
On the same count and under the same terms, the same measure for `O=C(Cc1cccc2ccccc12)N/N=C/c1ccc2c(c1)CCC2`: 66.4% (inactive); for `COc1cc2nc(N3CCC[C@@H](NC(=O)C4COc5ccccc5O4)C3)nc(N)c2cc1OC` (stereo not given in full): 95.9% (inactive) and 95.2% (inactive); for `CC(/C=N/N1C(=O)c2ccccc2C1=O)c1ccccc1` (stereo not given): 108% (inactive).
On the same count and under the same terms, then `CC1=C(/C=C/C(C)=C/C=C/C(C)=C/C=N/NC(=S)NC(=S)N/N=C/C=C(C)/C=C/C=C(C)/C=C/C2=C(C)CCCC2(C)C)C(C)(C)CCC1`, with 6.1% (active) and -84% (active); and `COc1ccc(CCN(C)CCCC(C#N)(c2ccc(OC)c(OC)c2)C(C)C)cc1OC` (stereo not given), with 75% (inactive) and 78.9% (inactive) and 93.4% (inactive).
The same measure, in the same setting: the same measure for `CN(C)c1ccc2nc3ccc(N)cc3[n+](-c3ccccc3)c2c1`: 9.48% (active) and 5.93% (active).
Consider `Oc1nc(NCCc2ccccc2)sc1/C=C1\C=Nc2ncccc21`, for which the growth is 5.84% (active) and 9.69% (active).
Still for that read-out and setting: then `O=C(Nc1ccc(Br)cc1)c1cc(Br)ccc1O`, with 0.123% (active) and 0.553% (active).
In the case of `Clc1ccc(NC(Nc2ccc(Cl)cc2)C(Cl)(Cl)Cl)cc1`, the growth is 61.9% (inactive) and 85.4% (inactive).
For the compound `CCN(CC)CCc1nc(-c2ccccc2)no1`, the growth was 85.5% (inactive) and 103% (inactive).
The same measure, in the same setting: then `O=C(/C=C/c1ccccn1)c1ccccc1O`, with 44.6% (inactive); and `Oc1ccc(/C=C/c2ccccc2)cc1`, with 75.8% (inactive) and 73.8% (inactive).
For `O=C(CN1CCN(c2cc3c(cc2F)c(=O)c(C(=O)O)cn3C2CC2)CC1)Nc1ccc(Cl)cc1`, the growth was 73.1% (inactive) and 99.7% (inactive).
As to `N=C1N=C(N)CS1`, the growth was 107% (inactive).
On the same count and under the same terms, the same measure for `C[N+](C)(C)CN1C(=O)c2ccccc2C1=O`: 104% (inactive); for `CCN(CC)CCCC(CNc1ccnc2cc(Cl)ccc12)c1ccc(Cl)cc1` (stereo not given): -15.1% (active) and -20.3% (active); for `Cc1c(Cl)cccc1NCN1C(=O)c2ccccc2C1=O`: 116% (inactive).
As to `CCN(CC)C(=O)c1cccnc1`, the growth is 105% (inactive).

The same test, now with this note: 30 µM.
For `CNC(=O)c1cc(Oc2ccc(CC(=O)Nc3cc(C(C)(C)C)nn3C)cc2)ccn1`, the growth is 47.4% (inactive).

The same test, now with this note: 50 µM.
In the case of `CC1(C)OB(c2ccc(Cn3cc(F)c(=O)[nH]c3=O)cc2)OC1(C)C`, the growth was 29.3% (inactive).

The same test, now with this note: 100 µM.
Turning to `CC#C[C@]1(O)CC[C@H]2[C@@H]3CCC4=CC(=O)CCC4=C3[C@@H](c3ccc4c(c3)OCO4)C[C@@]21C`, the growth is -78.5% (active).

The values are drawn from PubChem BioAssay (NCI).
